Laboratory results as given in PubChem BioAssay (Tox21).
Values joined by “and” are separate entries in the source; they are usually repeats but may differ in a detail not shown here. Identical values can stand only once. A number with no mark means an inactive call. Inconclusive results are not listed. Where a call stands in place of a potency, no number is given. Active and inactive are the calls of the source. Unless noted, the call rests on the fitted dose curve; in most records, active means well fitted curve in the direction sought with a large enough effect in the repeat runs; inconclusive means weak or mixed curves; inactive means no such curve, though single readings can be large; an effect the other way counts as inactive or inconclusive.

What was measured:
[1] = target: Luciferin 4-monooxygenase (Photinus pyralis) (UniProt P08659); assay: qHTS assay to identify small molecule inhibitors of firefly luciferase (AID 1224835); further: nearly all actives have a fitted effect of over 25% in size; further: potency means the concentration at half of the fitted maximal effect
In short: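 Biochemical qHTS: compounds run as interplate titrations against purified firefly enzyme, with D-luciferin and ATP each at its KM concentration. Light output recorded by CCD imaging.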

[2] = qHTS assay to identify small molecule agonists of the constitutive androstane receptor (CAR) signaling pathway - cell viability counter screen (AID 1224836); further: nearly all actives have a fitted effect of over 45% in size
In short: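 Double-stable HepG2 hepatoma cells (hCAR plus CYP2B6-2.2kb) are treated for 23 h at 37 C with test compounds in 15-point concentration series. PK11195 at 0.75 uM final is co-added. Cell viability is quantified by CellTiter-Fluor.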

[3] = qHTS assay to identify small molecule antagonists of the constitutive androstane receptor (CAR) signaling pathway - cell viability counter screen (AID 1224837); further: nearly all actives have a fitted effect of over 45% in size
In short: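 Read-out: CellTiter-Fluor fluorescence after 23 hr at 37 C/5% CO2. Cells: HepG2 double-stable for hCAR and CYP2B6-2.2kb. Compounds tested at 15 concentrations in the presence of CITCO, final concentration 50 nM.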

[4] = qHTS assay to identify small molecule antagonists of the estrogen related receptor signaling pathway with the pleiotropic PPARgamma coactivator (PGC) from Tox21 10K library - cell viability counter screen (AID 1224840; active means well fitted cell-killing curve with a large enough effect in the repeat runs, not every such curve was filed as active; further: nearly all actives have a fitted effect of over 40% in size; further: potency means the concentration at half of the fitted maximal effect)
In short: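 Fluorescence read-out of CellTiter-Fluor viability reagent, added after cells had been exposed to compound in DMSO for 17.5 h at 37 C; 30 min development at 37 C/5% CO2. Cells: PGC/ERR line, 2,000/well.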

[5] = qHTS assay to identify small molecule agonists of the estrogen related receptor signaling pathway with the pleiotropic PPARgamma coactivator (PGC) from Tox21 10K library (AID 1224842); further: nearly all actives have a fitted effect of over 15% in size
In short: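 PGC/ERR reporter cell line, 2,000 cells per well, incubated 6 h at 37 C before 23 nL compound in DMSO was added. After 18 h at 37 C, One-Glo luminescence read following 30 min at room temperature.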

[6] = target: Thyrotropin receptor (Homo sapiens) (UniProt P16473); assay: qHTS assay to identify small molecule agonists of the thyroid stimulating hormone receptor (TSHR) signaling pathway (AID 1224843; calls by dose curve; further: nearly all actives have a fitted effect of over 45% in size)
In short: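 Agonist-mode screen: TSHR HEK293 cells received test chemicals for half an hour at room temperature, then HTRF cAMP detection reagents for one hour prior to fluorescence measurement. Each chemical ran as a 15-concentration series, triplicated.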

[7] = qHTS assay to identify small molecule agonists of H2AX (AID 1224845; active means well fitted activation curve with a large enough effect in the signal ratio in the repeat runs, not every such curve was filed as active; the % refers to the signal ratio)
In short: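 Wild-type CHO-K1 cells, plated overnight, exposed 3hr at 37C to 15 concentrations (0.76% DMSO final). Lysed, then HTRF anti-pH2AX (S139) cryptate and anti-H2AX-d2 antibodies, 24 hr room temperature; 665/620 nm emission read.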

[8] = qHTS assay to identify small molecule agonists of H2AX - cell viability counter screen (AID 1224847; calls by dose curve; further: nearly all actives have a fitted effect of over 30% in size; further: potency means the concentration at half of the fitted maximal effect)
In short: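 For this counter screen, overnight-attached CHO-K1 cells received test compounds (15 concentrations, 0.76% DMSO final); 3 hr later at 37C, CellTiter-Glo reagent was added and luminescence recorded after 30 min at room temperature.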

[9] = qHTS assay to identify small molecule agonists of the estrogen related receptor (ERR) signaling pathway from Tox21 library (AID 1224849; calls by dose curve; further: nearly all actives have a fitted effect of over 15% in size); settings: ERR reporter cell line, ONE-Glo luciferase, 18 h
In short: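 Luminescence readout (ONE-Glo, 30 min RT) after 18 h compound exposure at 37 C of NTP-supplied ERR reporter cells; cells were plated 6 h before compound addition by pin tool.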

[10] = qHTS RealTime-Glo MT Cell Viability Assay in HEK293 cells - 32 hour (AID 1224868); further: nearly all actives have a fitted effect of over 50% in size; further: potency means the concentration at half of the fitted maximal effect
In short: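 Assay medium contained NanoLuc luciferase plus cell-permeant prosubstrate, added with HEK293 cells at 600 cells/well. After 5 h at 37 C/5% CO2 compounds were added; plates stayed at 37 C for 40 h with serial luminescence reads.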

[11] = A CellTox Green Cytotoxicity Assay to monitor cytotoxicity in HEK293 cells - 0 hour (AID 1224869); further: nearly all actives have a fitted effect of over 50% in size
In short: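 Read-out: fluorescence of a cell-impermeant cyanine dye staining DNA of dead cells, proportional to cytotoxicity. HEK293, 600 cells/well with reagent, compound (23 nL DMSO) added after 5 h; reads at 0, 8, 16, 24, 32, 40 h.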

[12] = qHTS assay to identify small molecule agonists of the hypoxia (HIF-1) signaling pathway - cell viability counter screen (AID 1224844; calls by dose curve; further: nearly all actives have a fitted effect of over 50% in size; further: potency means the concentration at half of the fitted maximal effect)
In short: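 CellTiter-Glo luminescence read-out, 30 min RT, taken in the same wells as the beta-lactamase HRE reporter assay; HRE-bla ME-180 cells, 0.5% dialyzed FBS, 17 hr compound treatment at 37C, 5% CO2.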

[13] = qHTS assay to identify small molecule antagonists of the estrogen related receptor (ERR) signaling pathway from Tox21 library (AID 1224848); further: potency means the concentration at half of the fitted maximal effect; nearly all actives have a fitted effect of over 50% in size
In short: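 Quantitative high-throughput format: ERR reporter cells (2,000/well) pre-incubated 6 h, treated 18 h at 37 C with compounds in DMSO alongside positive and negative controls, then read by ONE-Glo luminescence.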

[14] = qHTS RealTime-Glo MT Cell Viability Assay in HepG2 cells - 24 hour (AID 1224867); further: nearly all actives have a fitted effect of over 50% in size; further: potency means the concentration at half of the fitted maximal effect
In short: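 qHTS, HepG2, 600 cells/well, RealTime-Glo (NanoLuc + prosubstrate) added with cells; 5 h preincubation; DMSO compound addition; 37 C; luminescence at 0/8/16/24/32/40 h.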

[15] = qHTS RealTime-Glo MT Cell Viability Assay in HepG2 cells - 40 hour (AID 1224870); further: nearly all actives have a fitted effect of over 50% in size; further: potency means the concentration at half of the fitted maximal effect
In short: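 HepG2 cells (600/well) mixed with RealTime-Glo MT reagent, settled 5 h at 37 C/5% CO2 before compound addition. Nonlytic NanoLuc luminescence from viable-cell prosubstrate reduction read repeatedly during 40 h treatment at 37 C.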

[16] = target: Nuclear receptor subfamily 1 group I member 3 (Homo sapiens) (UniProt Q14994); assay: qHTS assay to identify small molecule antagonists of the constitutive androstane receptor (CAR) signaling pathway (AID 1224838);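 further: HepG2 cells stably expressing hCAR with CYP2B6 luciferase reporter stimulated by CITCO; nearly all actives have a fitted effect of over 40% in size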
In short: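 Read-out: ONE-Glo luciferase luminescence after 30 min at room temperature. HepG2-CYP2B6-hCAR double-stable cells, compounds in 15-point titration plus 50 nM CITCO final, 24 h at 37 C/5% CO2.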

[17] = qHTS assay to identify small molecule agonists of the hypoxia (HIF-1) signaling pathway (AID 1224846; active means well fitted activation curve with a large enough effect in the signal ratio in the repeat runs, not every such curve was filed as active; the % refers to the signal ratio)
In short: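 Beta-lactamase FRET read-out (CCF4-AM substrate) from ME-180 cells carrying an HRE-driven bla reporter, after 17 hrs compound exposure at 37C/5% CO2. Cells were seeded at 2,000 per well in 0.5% dialyzed FBS medium and preincubated 5 hrs.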

[18] = qHTS assay to identify small molecule antagonists of the estrogen related receptor (ERR) signaling pathway from Tox21 library - cell viability counter screen (AID 1224834); further: potency means the concentration at half of the fitted maximal effect; nearly all actives have a fitted effect of over 30% in size
In short: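 Multiplexed viability counter screen in ERR cells: 17.5 h compound exposure at 37 C, CellTiter-Fluor added, 30 min at 37 C/5% CO2, fluorescence read.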

[19] = target: Nuclear receptor subfamily 1 group I member 3 (Homo sapiens) (UniProt Q14994); assay: qHTS assay to identify small molecule agonists of the constitutive androstane receptor (CAR) signaling pathway (AID 1224839); further: nearly all actives have a fitted effect of over 15% in size; further: potency means the concentration at half of the fitted maximal effect;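 on activation: HepG2 cells stably carrying human CAR and a CYP2B6 luciferase reporter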
In short: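 Readout: firefly luciferase luminescence via ONE-Glo. System: HepG2 double-stable for hCAR and CYP2B6-2.2kb. Conditions: 15-point compound titration, PK11195 at 0.75 uM final, 24 h incubation.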

[20] = qHTS assay to identify small molecule antagonists of the estrogen related receptor signaling pathway with the pleiotropic PPARgamma coactivator (PGC) from Tox21 10K library (AID 1224841; call rule not given here)
In short: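 Luminescence read-out (One-Glo luciferase reagent, 30 min at room temperature) from PGC/ERR cells exposed to DMSO-dissolved test compounds for 18 h at 37 C; cells, 2,000 per well, had been preincubated 6 h before compound transfer.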

Sequence of Luciferin 4-monooxygenase (Photinus pyralis) (P08659 whole entry, looked up): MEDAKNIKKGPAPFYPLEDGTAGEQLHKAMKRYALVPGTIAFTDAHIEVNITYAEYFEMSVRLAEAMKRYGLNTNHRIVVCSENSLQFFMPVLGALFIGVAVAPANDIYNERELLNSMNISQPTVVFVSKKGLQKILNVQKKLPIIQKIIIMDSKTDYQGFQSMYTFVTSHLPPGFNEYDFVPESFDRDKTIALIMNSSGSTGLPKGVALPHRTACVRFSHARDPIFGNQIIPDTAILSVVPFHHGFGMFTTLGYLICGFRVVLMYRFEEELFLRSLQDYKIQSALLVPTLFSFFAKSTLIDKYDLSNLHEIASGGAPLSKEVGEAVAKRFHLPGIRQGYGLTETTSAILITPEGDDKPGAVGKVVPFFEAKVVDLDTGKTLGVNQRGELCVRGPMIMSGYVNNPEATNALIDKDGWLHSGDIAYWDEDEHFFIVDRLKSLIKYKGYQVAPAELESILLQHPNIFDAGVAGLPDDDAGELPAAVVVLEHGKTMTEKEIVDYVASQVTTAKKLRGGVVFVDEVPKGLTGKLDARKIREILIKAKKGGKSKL
Sequence of Thyrotropin receptor (Homo sapiens) (P16473 whole entry, looked up): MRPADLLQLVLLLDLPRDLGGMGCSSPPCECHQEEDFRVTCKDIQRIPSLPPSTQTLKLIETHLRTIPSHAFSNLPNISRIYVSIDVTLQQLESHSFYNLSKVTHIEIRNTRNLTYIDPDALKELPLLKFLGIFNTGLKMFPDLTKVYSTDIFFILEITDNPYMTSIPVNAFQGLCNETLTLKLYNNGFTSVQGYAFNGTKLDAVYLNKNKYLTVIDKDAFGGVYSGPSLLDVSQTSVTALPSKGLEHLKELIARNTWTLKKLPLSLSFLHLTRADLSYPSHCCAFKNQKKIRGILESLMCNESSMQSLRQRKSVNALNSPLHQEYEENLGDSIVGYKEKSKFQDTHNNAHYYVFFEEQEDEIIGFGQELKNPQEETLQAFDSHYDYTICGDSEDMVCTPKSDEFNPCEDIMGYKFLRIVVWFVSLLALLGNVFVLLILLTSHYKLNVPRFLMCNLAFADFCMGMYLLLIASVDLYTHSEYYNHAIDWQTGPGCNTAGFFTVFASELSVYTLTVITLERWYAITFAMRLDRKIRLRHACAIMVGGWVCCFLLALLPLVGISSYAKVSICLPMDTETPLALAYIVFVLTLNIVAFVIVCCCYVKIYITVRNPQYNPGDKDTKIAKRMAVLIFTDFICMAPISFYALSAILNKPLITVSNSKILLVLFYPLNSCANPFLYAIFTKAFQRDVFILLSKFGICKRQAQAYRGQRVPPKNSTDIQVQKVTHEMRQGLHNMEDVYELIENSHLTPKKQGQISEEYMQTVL
Sequence of Nuclear receptor subfamily 1 group I member 3 (Homo sapiens) (Q14994 whole entry, looked up): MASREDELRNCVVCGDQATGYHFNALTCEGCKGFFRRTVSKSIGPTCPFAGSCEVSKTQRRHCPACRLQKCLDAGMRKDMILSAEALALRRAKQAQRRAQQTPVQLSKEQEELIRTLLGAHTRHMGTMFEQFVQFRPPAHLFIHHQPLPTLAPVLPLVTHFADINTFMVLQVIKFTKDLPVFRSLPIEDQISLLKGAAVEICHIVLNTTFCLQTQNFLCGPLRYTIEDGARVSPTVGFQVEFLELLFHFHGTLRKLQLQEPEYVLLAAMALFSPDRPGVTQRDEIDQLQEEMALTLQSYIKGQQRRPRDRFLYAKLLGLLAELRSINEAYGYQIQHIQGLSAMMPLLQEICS

## Cc1cc(C(C)(C)C)c(O)c(C)c1Cn1c(=O)n(Cc2c(C)cc(C(C)(C)C)c(O)c2C)c(=O)n(Cc2c(C)cc(C(C)(C)C)c(O)c2C)c1=O
[1]
  Potency: inactive
[2]
  Potency: inactive
[3]
  Potency: inactive
[4]
  Potency: inactive
[5]
  Potency: inactive
[6]
  Potency: inactive
[7]
  Potency: inactive
[8]
  Potency: inactive
[9]; at 92.4 µM (top of the series)
  activity change, positive = activation: -29.1%
[10]
  Potency: 21.9 µM (active)
[11]
  Potency: inactive

## Cc1cc(C(C#N)c2ccc(Cl)cc2)c(Cl)cc1NC(=O)c1cc(I)cc(I)c1O (stereo not drawn)
[1]
  Potency: inactive
[2]
  Potency: inactive
[3]
  Potency: inactive
[4]
  Potency: inactive
[5]
  Potency: inactive
[12]
  Potency: inactive
[13]
  Potency: 26.6 µM (active)
[9]; at 42.5 µM (top of the series)
  activity change, positive = activation: -52.3%
[14]
  Potency: inactive
[10]
  Potency: inactive
[11]
  Potency: inactive
[15]
  Potency: inactive

## Oc1c(I)cc(Cl)c2cccnc12
[1]
  Potency: inactive
[2]
  Potency: inactive
[3]
  Potency: inactive
[4]
  Potency: 27.3 µM (active)
[5]
  Potency: inactive
[12]
  Potency: inactive
[8]
  Potency: inactive
[13]
  Potency: 19.3 µM (active) and 11.9 µM (active)
[9]; at 42.5 µM (top of the series)
  activity change, positive = activation: -30.5%
[9]; at 92.4 µM (top of the series)
  activity change, positive = activation: -54.8%
[14]
  Potency: inactive
[11]
  Potency: inactive
[15]
  Potency: inactive

## O=C(O)Cc1ccccc1Nc1c(Cl)cccc1Cl
[1]
  Potency: inactive
[2]
  Potency: inactive
[3]
  Potency: inactive
[16]
  Potency: inactive
[4]
  Potency: inactive
[6]
  Potency: inactive
[17]
  Potency: inactive
[8]
  Potency: inactive
[14]
  Potency: inactive
[10]
  Potency: inactive
[11]
  Potency: inactive
[15]
  Potency: inactive

## CN1CCC[C@@H]1CCO[C@](C)(c1ccccc1)c1ccc(Cl)cc1
[18]
  Potency: 26.6 µM (active)
[19]
  Potency: inactive
[20]
  Potency: inactive
[12]
  Potency: 21.3 µM (active)
[9]; at 42.5 µM (top of the series)
  activity change, positive = activation: -35.9%
[14]
  Potency: 23.9 µM (active)
[10]
  Potency: 19 µM (active)
[11]
  Potency: inactive
[15]
  Potency: 23.9 µM (active)

## CCOC(=O)Cn1cccc1-c1nc(-c2ccc(OC)cc2)c(-c2ccc(OC)cc2)s1
[1]
  Potency: inactive
[2]
  Potency: inactive
[3]
  Potency: inactive
[16]
  Potency: inactive
[4]
  Potency: inactive
[12]
  Potency: inactive
[8]
  Potency: inactive
[10]
  Potency: inactive
[11]
  Potency: inactive

## CC[C@H](C)COC(=O)/C=C/c1ccc(N=Cc2ccc(OC)cc2)cc1
[1]
  Potency: 4.47 µM (active)
[2]
  Potency: inactive
[3]
  Potency: inactive
[16]
  Potency: inactive
[19]
  Potency: 24.3 µM (active)
[4]
  Potency: inactive
[6]
  Potency: inactive
[12]
  Potency: inactive
[17]
  Potency: inactive
[8]
  Potency: 89.7 µM (active)
[14]
  Potency: inactive
[10]
  Potency: 21.8 µM (active)
[11]
  Potency: inactive
[15]
  Potency: inactive

## C=Cc1cccc(C)c1
[1]
  Potency: inactive
[2]
  Potency: inactive
[3]
  Potency: inactive
[16]
  Potency: inactive
[19]
  Potency: inactive
[4]
  Potency: inactive
[6]
  Potency: inactive
[7]
  Potency: inactive
[17]
  Potency: inactive
[8]
  Potency: inactive
[14]
  Potency: inactive
[10]
  Potency: inactive
[11]
  Potency: inactive
[15]
  Potency: inactive

## O=C1CCc2ccc(OCCCCN3CCN(c4cccc(Cl)c4Cl)CC3)cc2N1
[18]
  Potency: 26.6 µM (active)
[16]
  Potency: inactive
[19]
  Potency: inactive
[5]
  Potency: inactive
[8]
  Potency: 55.2 µM (active)
[13]
  Potency: 11.9 µM (active)
[9]; at 42.5 µM (top of the series)
  activity change, positive = activation: -56%
[10]
  Potency: 10.7 µM (active)
[11]
  Potency: inactive
